Tests used:
Settings in all cases: concentration: 1 μM,replicates: in singlicate; n = 1
ZAK = tested on: ZAK
ZAP70 = tested on: ZAP70
p38-alpha = tested on: T1, p38-alpha
T1 construct: gene MAPK14

p38-beta = tested on: T2, p38-beta
T2 construct: gene MAPK11

p38-delta = tested on: p38-delta
p38-gamma = tested on: T3, p38-gamma
T3 construct: gene MAPK12
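Further: KINOMEscan kinase panel screen.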

Row | SMILES | %Inh (ZAK) [%] | %Inh (ZAP70) [%] | %Inh (p38-alpha) [%] | %Inh (p38-beta) [%] | %Inh (p38-delta) [%] | %Inh (p38-gamma) [%]
1 | Cn1cc(-c2cccc3c(N)c(C(N)=O)nnc23)cn1 | 0 | 9 | 2 | 16 | 6 | 27
2 | CN1CCN(CCNc2nc3cc(Oc4ccc(NC(=O)Nc5cc(C(F)(F)F)ccc5F)cc4)ccc3[nH]2)CC1.Cl.Cl [GW768504] | 2 | 12 | 0 | 7 | 0 | 27
3 | O=C(Nc1ccc(Oc2ccc3nc(NC(=O)C4CC4)cn3n2)c(F)c1)c1cccn(-c2ccccc2)c1=O | 77 | 0 | 4 | 9 | 0 | 87
4 | CNC(=O)c1ccccc1Nc1nc(Nc2cccc(CS(C)(=O)=O)c2)ncc1C.O=CO [GSK1520489] | 0 | 0 | 0 | 0 | 2 | 0
5 | CC(=O)Nc1nc2cnc(Nc3cc(NC(=O)c4cccc(CC(C)(C)C#N)c4)ccc3C)nc2s1 | 0 | 5 | 100 | 100 | 43 | 74
6 | COc1cc2ncn(-c3cc(OCC4CCCCC4)c(C(N)=O)s3)c2cc1OC [GSK204559] | 7 | 0 | 0 | 0 | 28 | 0
7 | O=C(Nc1n[nH]c2cc(-c3ccco3)ccc12)C1CC1 [SB-737447] | 0 | 0 | 0 | 0 | 3 | 26
8 | C[C@@H](Oc1cc(-n2cnc3cc(-c4ccncc4)ccc32)sc1C(N)=O)c1ccccc1Cl [GSK479719] | 0 | 15 | 71 | 0 | 14 | 0
9 | CN(c1ccc2c(c1)nc(NCc1ccc(F)cc1)n2C)c1ccnc(Nc2ccc(CS(C)(=O)=O)cc2)n1.Cl [GW813244] | 41 | 13 | 13 | 6 | 0 | 44
10 | CCNCC(Cc1ccccc1)NC(=O)c1cc(Br)c(-c2ccnc3[nH]ccc23)s1.Cl.Cl (stereo not drawn) [GSK1383280] | 15 | 0 | 11 | 0 | 53 | 0
11 | Cc1nnc(-c2ccc3occ(-c4ccc(S(C)=O)cc4)c3n2)o1 (stereo not drawn) | 0 | 0 | 0 | 0 | 0 | 0
12 | CS(=O)(=O)c1cccc(CNc2nc(Nc3ccc4c(c3)[C@@H]3C[C@@H]4CNC3=O)ncc2C(F)(F)F)c1 | 0 | 58 | 0 | 0 | 69 | 10
13 | C[C@@H](Oc1cc(-n2cnc3ccc(-c4ccncc4)cc32)sc1C(N)=O)c1ccccc1Cl [GSK483724] | 21 | 61 | 1 | 0 | 39 | 0
14 | Cc1ccc(C(=O)Nc2ccc(Oc3ccc4nc(NC(=O)C5CC5)cn4c3)c(F)c2)c(=O)n1-c1ccccc1 | 96.1 | 0 | 0 | 0 | 0 | 34
15 | Cl.Nc1n[nH]c2cc(-c3ccccn3)ccc12 [GSK2189892] | 14 | 0 | 0 | 0 | 22 | 4
16 | CCOC(=O)N1CCC(n2cnc(-c3ccc(F)cc3)c2-c2ccnc(N)n2)CC1 [SB-219952] | 9 | 14 | 95.3 | 34 | 0 | 23
17 | C[C@@H]1CNc2c(sc3ccc4nc(-c5ccncc5)ccc4c23)C(=O)N1 | 0 | 0 | 0 | 8 | 11 | 16

Row | SMILES | %Inh (ZAK) [%] | %Inh (ZAP70) [%] | %Inh (p38-alpha) [%] | %Inh (p38-beta) [%] | %Inh (p38-delta) [%] | %Inh (p38-gamma) [%]
18 | CS(=O)(=O)Nc1ccc(-c2ccnc3[nH]ccc23)cc1 [GSK993273] | 13 | 0 | 0 | 0 | 48 | 41
19 | CCN1CCN(CCCC(=O)Nc2n[nH]c3nc(-c4ccc(O)cc4)c(Br)cc23)CC1 [SB-731579] | 0 | 0 | 2 | 0 | 30 | 0
20 | CCn1c(-c2nonc2N)nc2cncc(CNC3CCNCC3)c21.Cl [SB-747651] | 7 | 32 | 0 | 0 | 44 | 10
21 | Cl.Cl.NC[C@H](CC1CCCCC1)NC(=O)c1ccc(-c2ccnc3[nH]ccc23)s1 [GSK1581428] | 0 | 0 | 0 | 0 | 7 | 13
22 | c1ccc(Oc2ccc(Nc3ccnc4ccc(-c5ccccn5)cc34)cc2)cc1 [GW407034] | 53 | 0 | 0 | 4 | 19 | 0
23 | CC(C)S(=O)(=O)N1CCN(Cc2ccc3c(c2)nc(NC(=O)c2ccsc2)n3C[C@H](O)c2ccccc2)CC1 [GW635815] | 1 | 0 | 6 | 4 | 47 | 0
24 | Cc1ccn2nc(-c3ccc(F)cc3)c(-c3ccncc3)c2c1.Cl [GW457859] | 0 | 0 | 99.7 | 18 | 52 | 30
25 | COc1cccc(CNC(=O)NC2CCN(c3ccnc(Nc4cc(OC)c(OC)c(OC)c4)n3)C2)c1 (stereo not drawn) [GSK1379765] | 26 | 43 | 12 | 0 | 44 | 1
26 | Cc1cccc(-c2nc(Nc3ccncc3)c3sccc3n2)n1 [GW869641] | 27 | 14 | 31 | 17 | 0 | 32
27 | OCCn1cc(-c2cnc3nnn(Cc4ccc5ncccc5c4)c3n2)cn1 | 0 | 0 | 0 | 20 | 0 | 0
28 | COc1cc(Nc2nccc(N3CCC(NC(=O)c4cccc(C#N)c4)C3)n2)cc(OC)c1OC (stereo not drawn) [GSK1379751] | 0 | 45 | 23 | 0 | 22 | 0
29 | Cc1ccc(CC(=O)N2CCc3cc(-c4cn(C)c5ncnc(N)c45)ccc32)cc1 [GSK2634758] | 21 | 0 | 0 | 0 | 8 | 0
30 | Cn1ccc2ncnc(Oc3ccc(NC(=O)Nc4ccnc(C(F)(F)F)c4)c(Cl)c3)c21 | 17 | 0 | 18 | 0 | 25 | 0
31 | Cc1ccc2c(-c3ccnc(Nc4ccc(C(F)(F)F)cc4)n3)cnn2n1 [GW819776] | 0 | 15 | 0 | 0 | 0 | 44
32 | CSc1nccc(-c2c(-c3ccc(F)cc3)ncn2CCCN2CCOCC2)n1.Cl [SB-217146] | 0 | 8 | 67 | 0 | 0 | 2
33 | Cc1n[nH]c2cc(Nc3ccnc(Nc4cccc(CN5CCOCC5)c4)n3)ccc12 [GW682569] | 14 | 17 | 11 | 0 | 28 | 0

— publication PMC5540273 (PLoS ONE, 2017)
